Compound activity deposited in PubChem by Broad Institute.
Tg IFNy HTS = blocks Toxoplasma gondii growth in the presence of IFN-gamma. Toxoplasma gondii growth in IFN-gamma-treated host cells; stronger effect = lower value. activity change, negative = inhibition, % (test concentration not listed). 69,000 tested, 3.8% active. AID 1259416; in the data active = activity change below about -70%, passing the limit was not always enough;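 also: host cells are HeLa cells infected with Toxoplasma gondii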
Starred values were filed as active, the others as inactive; i = inactive; ! = a repeat was not active. Only a selection was taken, and hits are over-represented in it overall.

SMILES | Tg IFNy HTS
C[C@@H]1CN([C@@H](C)CO)C(=O)c2c(c3ccccc3n2C)-c2ccccc2CO[C@@H]1CN(C)C(=O)[C@@H](Cc1ccccc1)N(C)C | -31.1
Cc1noc(C)c1C(=O)NC(Cc1ccsc1)c1cccnc1 (configuration not stated) | 23.5
COc1ccc(-c2nc3c(s2)CN(C(=O)Nc2ccc(C)cc2)CC3)cc1OC | -41.6
Cc1ccc(N2CCN(Cc3ccccc3)C3(CCNCC3)C2=O)cn1 | -43.3
N#Cc1cc2c(ccc3ccccc32)oc1=N | 142.2
O=C(C1CCC1)N1CC[C@H]2CN(Cc3ccccc3)S(=O)(=O)[C@@H]2CC1 | -18.2
O=C(NCc1nc(-c2ccncc2)n[nH]1)c1cccs1 | -93.9*
CCCCOc1cc(C(=O)NCCN(CC)CC)c2ccccc2n1 | -28.3
COc1ccc(S(=O)(=O)N2CSC[C@@H]2C(=O)NCCc2csc(-c3ccccc3)n2)cc1 | -60.8
Cc1[nH]nc(CCC(=O)N2C[C@H](N(C)C)C[C@H]2CO)c1C | 9.8
CCC(=O)Nc1cccc(OCC(=O)N2CCOCC2CC(C)C)c1 (configuration not stated) | 9.4
O=C(C1CCOC1)N1CCc2ncnc(-c3cccc(F)c3)c2CC1 (configuration not stated) | -36.1
COc1ccc(OC)c(CC(=O)N2CCn3c(C(N)=O)cnc3C2)c1 | 0.2
COc1ccc(S(=O)(=O)Nc2ccc3c(c2)C(=O)N([C@H](C)CO)C[C@H](C)[C@H](CN(C)Cc2ccc(C(F)(F)F)cc2)OCCCC[C@@H](C)O3)cc1 | 21.1
CCCS(=O)(=O)Nc1ccc(F)c(C(=O)c2c[nH]c3ncc(-c4ccc(Cl)cc4)cc23)c1F | -78.6*
CS(=O)(=O)N1CC[C@@]2(C[C@H](OCCN3CCCC3)CO2)C1 | -0.3
COc1ccc(CCN2CCC(Nc3nc4ccccc4n3Cc3ccc(F)cc3)CC2)cc1 | -92.5*!
Cn1cnc(S(=O)(=O)N2CCC3(CC(Nc4ccccc4)CO3)C2)c1 (configuration not stated) | 4.4
Cc1c(CN2CC(=O)N(Cc3ccccc3)CC(O)C2)c(=O)n(-c2ccccc2)n1C (configuration not stated) | 12.9
CC(=O)N1[C@H](CN2CCCC2)C[C@H]2CN(Cc3ccc(C)o3)CC[C@H]21 | -79.9*
CCCCOCC(=O)N1C[C@@H](N)C[C@H]1C(=O)NC(C)C | 35.2
Cc1ccc(NC(=O)CC(=O)N2CCN(Cc3ccc4c(c3)OCO4)C(=O)C2)cc1 | -52.3
COc1ncccc1C(Cc1ccsc1)NC(=O)CN(C)C1CCS(=O)(=O)C1 (configuration not stated) | -14.5
O=C(Cn1ncc2c(N3CCN(c4ccccn4)CC3)ncnc21)NCc1ccccc1 | -105.2*
Cc1ccc(-c2nc(CCNC(=O)C(=O)Nc3ccccc3C#N)cs2)cc1 | 68.5
SMILES | Tg IFNy HTS
Fc1ccc(CN2CCO[C@H]3[C@H]2CC[C@H]3OCCCn2cccn2)cc1 | -94.2*
Clc1ccc(-c2cc(-c3cccs3)c(-c3ccccc3)o2)cc1 | 140.8
CC(C)COc1ccc(-c2noc(-c3c(O)c4cccc(Cl)c4[nH]c3=O)n2)cc1 | 7.3
O=C1SCC1(c1ccccc1)c1ccccc1 | 14.8
C=C[C@H]1CN2CC[C@H]1C[C@@H]2[C@@H](O)c1ccnc2ccc(OC)cc12 | -88.2*!
Cc1cccc(-c2nc(CSc3nc4c(=O)[nH]cnc4n3-c3ccccc3)c(C)o2)c1 | -109.8*
CC(C)NC(=O)N1CC[C@@H]2[C@H]1c1cc(-c3ccc(F)cc3)ccc1N(C)[C@@H]2CO | -62.8
Cc1oc(-c2ccccc2)nc1Cn1c(=O)cc(C(=O)N2CCCCC2)c2ccccc21 | 8.4
O=C(Nc1ccc(S(=O)(=O)Nc2ccccn2)cc1)c1ccc(Cl)c(Cl)c1 | -3.4
O=C(NCc1ccc2c(c1)OCO2)c1c(O)c2ccccc2n(-c2ccccc2)c1=O | 21.3
CC(Cn1cnc2ccccc2c1=O)NCc1nc(C2CCCCC2)no1 (configuration not stated) | -44.9
COc1ccc2sc(NC(=O)c3ccnn3C(F)F)nc2c1 | 183.1
COc1ccccc1-c1nccn1C(C)c1cnn(-c2ccccc2)c1 (configuration not stated) | 11.7
O=C(c1cc2cccnc2n(Cc2ccccc2)c1=O)N(C1CCCCC1)C1CCCCC1 | 55.3
Cc1oc(-c2ccc(C(=O)NCCN3CCOCC3)cc2)nc1CN1CCc2ccccc21 | 54.8
COCCn1c2c(ccc1=O)CCN(C(=O)C1CCOC1)CC2 (configuration not stated) | 10.3
Cc1nc(CC(=O)N2CCCCC2c2[nH]ncc2C)cs1 (configuration not stated) | -33.9
C[C@@H]1CN([C@H](C)CO)S(=O)(=O)c2ccc(C#CC3(O)CCCC3)cc2O[C@H]1CN(C)C(=O)Nc1cccc(F)c1 | -89.8*
COCC1(C(=O)NC23CC4CC(C2)CC(n2nnc(C)n2)(C4)C3)CCC1 | 14.0
CC12CCC3c4ccc(O)cc4C=CC3C1CCC2=O (configuration not stated) | -88.4*
CCn1c(=O)c(=O)[nH]c2c(=O)oc3ccccc3c21 | 18.5
COCc1ccc(C(=O)NC2CCCc3c2cnn3C)o1 (configuration not stated) | -10.2
Cc1oc(-c2ccc(Cl)cc2)nc1CN1CCCC(C(=O)NC2CCCCCC2)C1 (configuration not stated) | -99.0*
O=C(Cn1c(=O)oc2cc(Cl)ccc21)Nc1nc(-c2ccccc2)cs1 | 13.7
Cc1nnc(SCC(=O)N2CCc3[nH]c4ccc(F)cc4c3C2)o1 | -6.9
SMILES | Tg IFNy HTS
CCCNC(=O)N(C)C[C@H]1Oc2cc(C#C[C@@H](C)O)ccc2S(=O)(=O)N([C@@H](C)CO)C[C@@H]1C | 11.6
Cn1cc2c3c(cccc31)CN(C(=O)c1cccnc1Cl)CC2 | 35.1
Cc1ccc(S(=O)(=O)N(C)c2cncc(C(=O)N3CCC(Cc4ccccc4)CC3)c2)cc1 | -96.0*
COc1ccccc1-c1nc(Cn2nnc(-c3nc(-c4ccc(C)cc4)no3)c2C)c(C)o1 | 2.9
Cc1cc(C)c2cc(C(=O)NCCSCc3c(F)cccc3Cl)[nH]c2c1 | 30.0
CCS(=O)(=O)N1CCc2nc(-c3cccc(F)c3)nc(NC3CC3)c2C1 | -34.8
O=C(CCC1N=C2c3ccccc3N=C(SCc3cc(=O)n4ccccc4n3)N2C1=O)NC1CCCCC1 (configuration not stated) | 24.8
Cc1nn(-c2ccccc2)nc1C(=O)N(C)CCc1ccccn1 | 12.4
Cc1ccsc1-c1nccn1Cc1ccc2c(c1)n(C)c(=O)n2C | 16.3
CN(C)C(=O)[C@H]1C[C@@H]2OCC[C@@H]2N(Cc2ccco2)C1 | -34.0
CC(C)OCCCNC(=O)c1nc(-c2ccc(Cl)cc2)n2c1CCCCC2 | -47.3
COCC(=O)N1CCO[C@]2(CCC[C@H]2COc2ccccn2)C1 | -6.5
Cc1cccc(OCCCN(C)C(=O)CN)c1C | 12.6
CCN1CCC2(CC1)OC(=O)C(C)=C2C(=O)NCCN1CCCCCC1 | 106.3
CCc1nccc(-c2c(-c3ccccc3)ncn2CCN2CCOCC2)n1 | -80.1*
CSc1ccc(C2c3[nH]c4ccccc4c3CCN2C(=O)c2ccccc2Cl)cc1 (configuration not stated) | 89.4
O=C(c1nc(-c2ccc(Cl)cc2)n2c1CCCCC2)N1CCC2(CC1)OCCO2 | 117.5
Cc1cccc(-c2nc(Cn3nnc(C(=O)NCc4cccc(Cl)c4)c3C)c(C)o2)c1 | -96.9*
Cc1cccc(NC(=O)COc2nc(C)nc3ccccc23)c1 | -7.7
CC(=O)Nc1cccc(C(=O)N(Cc2ccsc2)CC2CCCO2)c1 (configuration not stated) | 149.7
